Source: PubChem BioAssay
uPA generation = inhibitors of cell surface uPA generation. cell surface uPA generation assay, qHTS. Potency, µM (titrated, usually from 38.3 µM), without a hit: top-dose activity change, negative = inhibition, hits mostly inhibitors. 330,000 tested, 0.31% active; active means well fitted inhibition curve with a large enough effect; inconclusive means small, poorly fitted or top-dose-only effect; inactive means no such curve, though single readings can be large or run the other way; tested in mouse RAW 264.7 cells; further: potency means the concentration at half of the fitted maximal effect; on the % scale 0 is the no-effect control and ±100 the full control effect; nearly all actives have a fitted effect of over 55% in size
MmCpn inh = M. maripaludis TRiC chaperonin inhibition. 330,000 tested, 0.031% active. AID 504842. Potency, µM (top dose mostly 76.9 µM), without a hit: top-dose activity, negative = inhibition, actives largely listed as inhibitors. purified Mm-Cpn ATPase, ADP Transcreener TR-FRET; further: potency means the concentration at half of the fitted maximal effect; on the % scale 0 is the no-effect control and ±100 the full control effect; nearly all actives have a fitted effect of over 80% in size
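Inhibition of chaperonin ATP hydrolysis is measured as reduced ADP production, detected by competitive TR-FRET in which signal falls with ADP. Final enzyme 25 nM and ATP 10 uM, reacted 30 min at 37°C.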
CCT modulator = modulators of cytosolic chaperonin (CCT/TRiC) activity | purified chaperonin ATPase assay, HTRF ADP detection, 30 min | 360,000 tested, 0.3% active | AID 651819 | activity change, % (no concentration beside the values), hits read low; in the data active means activity change below about -30%; further: on the % scale 0 is the no-effect control and ±100 the full control effect
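Enzyme 40 or 20 nM (batch-dependent) in Tris pH 7.4/KCl/MgCl2/DTT; cpd 76 uM single point; ATP 10 uM; 30 min 37 °C; Transcreener ADP HTRF detection, 30 min RT; ratio 665/615.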
Epigenetic reg = epigenetic control regulation, reporter derepression; murine LDR cells, GFP reporter derepression, 30 h; Potency, µM (series often up to 53.9 µM), without a hit: at the top dose GFP activation, hits mostly activators; 280,000 tested, 0.2% active; further: potency means the concentration at half of the fitted maximal effect; % of control where 0% means no effect; nearly all actives have a fitted effect of over 60% in size
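Murine LDR cells bearing a silenced CMV-driven GFP reporter were exposed to compound for 30 h at 37 C. After PBS washes, GFP-positive cells (20-120 um objects) counted by laser-scanning microplate cytometry.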
pAkt inh = inhibitors of Akt phosphorylation. Neuro2A IGF-stimulated pAkt S473 HTRF, 20 min; active compounds read low. activity change, % for hits at 50 µM. 360,000 tested, 0.32% active. AID 651550; in the data active means activity change below about -80%; inconclusive means mostly about -51% to -80%; further: on the % scale 0 is the no-effect control and ±100 the full control effect
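Single-point screen (50 µM final compound) in Neuro2A cells stimulated 20 min with 6 nM IGF at 37 deg C. After lysis, Ser473-phosphorylated Akt read by HTRF (ex 330 nm, em 615/665 nm) as the 665/615 ratio.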
MBNL1-CUG inh = inhibitors of human MBNL1 binding to CUG repeat RNA. Q9NR56. TR-FRET MBNL1-His/biotin-(CUG)12 binding, 665/545 ratio. Potency, µM (series often up to 57.5 µM), for the others: at the top dose activity change, negative = inhibition, hits mostly inhibitors. 280,000 tested, 0.036% active; active means well fitted inhibition curve with a large enough effect in the signal ratio, with a control signal flat, not every such curve was filed as active; inconclusive means small, poorly fitted or top-dose-only effect, or effect the other way, or a change in a side signal; inactive means no such curve, though single readings can be large or run the other way; the % refers to the signal ratio; further: potency means the concentration at half of the fitted maximal effect; on the % scale 0 is the no-effect control and ±100 the full control effect
Target sequence (Q9NR56 whole entry, looked up): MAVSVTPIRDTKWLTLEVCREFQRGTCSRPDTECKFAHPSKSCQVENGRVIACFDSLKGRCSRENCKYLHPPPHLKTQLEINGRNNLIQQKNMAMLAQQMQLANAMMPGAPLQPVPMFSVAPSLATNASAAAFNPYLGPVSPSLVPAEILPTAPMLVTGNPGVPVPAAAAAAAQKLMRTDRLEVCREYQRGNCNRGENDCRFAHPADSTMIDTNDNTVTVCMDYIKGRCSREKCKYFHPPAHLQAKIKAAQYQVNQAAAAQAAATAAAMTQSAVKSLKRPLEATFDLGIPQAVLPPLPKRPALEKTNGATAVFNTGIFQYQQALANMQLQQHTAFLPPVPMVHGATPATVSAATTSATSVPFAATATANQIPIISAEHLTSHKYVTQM
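TR-FRET readout: Ex 340 nm, 665/545 nm emission ratio, normalized to buffer-only (basal) and MBNL1-(CUG)12 controls. Complex of MBNL1-His with Biotin-(CUG)12, compounds 92 nM–58 uM, incubated 60 min at room temperature.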
* hit, by the source's call; i = inactive; ? = inconclusive; . = no result given. Only some compounds are listed: those with a hit (about 0.97% of all), similar ones and a draw of the others. Unless noted, the call rests on the fitted dose curve; in most records, active means well fitted curve in the direction sought with a large enough effect; inconclusive means small, poorly fitted or top-dose-only effect, or another doubt; inactive means no such curve, though single readings can be large; an effect the other way counts as inactive or inconclusive.

SMILES	uPA generation	MmCpn inh	CCT modulator	Epigenetic reg	pAkt inh	MBNL1-CUG inh
CC(C)c1ccc(C2C(C#N)=C(N)N3C(=C2C#N)Sc2ccccc23)cc1 (stereo not given)	.	?	.	20µM*	.	121.8%
COc1cc(OC)cc(-c2nnc(SCC(=O)N3CCCc4ccccc43)o2)c1	2.1%	-4.9%	1.0	4.5%	-115.8%*	-4.2%
O=C(C[C@H]1C[C@H](C(=O)N2CCOCC2)[C@@]2(CCC3CCCC3)c3[nH]c4ccc(Cl)cc4c3CCN2C1=O)NCCCn1ccnc1	12.6µM*	-1.6%	1.5	.	i	.
COc1cccc(-c2ccc3ncnc(NCc4cccc(F)c4)c3c2)c1	.	-4.0%	.	.	.	.
COc1cc(/C=N/Nc2nncn2N)ccc1OCc1c(C)no[n+]1[O-]	11.2µM*	-1.7%	-0.8	-2.4%	i	.
CC(C)CN(CCCNC(=O)CN1C(=O)COc2ccc(S(=O)(=O)N3CCOCC3)cc21)CC(C)C	-18.6%	-2.6%	-1.1	.	i	-2.5%
C[C@@H]1CN([C@@H](C)CO)C(=O)CCCn2nncc2CO[C@@H]1CN(C)S(=O)(=O)c1cccs1	.	.	-0.5	.	i	.
COC(=O)c1cc(NS(=O)(=O)c2ccc(N3CCCCC3)c([N+](=O)[O-])c2)cc(C(=O)OC)c1	-0.1%	1.3%	1.7	1.4%	-98.4%*	2.2%
Cc1ccc(/C=N/Nc2ccc3ccccc3n2)o1	-8.9%	-3.9%	-1.0	-2.2%	i	.
CC(C)c1ccc(-n2c(-c3ccccc3)c[n+]3c2CCc2ccccc2-3)cc1	?	-3.5%	1.1	-2.8%	i	-1.8%
CCOC(=O)CCCCC(=O)c1[nH]c(=O)[nH]c1C[n+]1ccc(C)cc1	10.6%	2.6%	-1.1	11.5%	i	?
CCOC(=O)C1C(=O)CC(C)(O)C(C(=O)OCC)C1c1ccc(OC)cc1 (stereo not given)	1.1%	.	-32.3*	0.0%	i	1.0%
CCNc1nc(N2CCOCC2)nc(N(c2ccccc2)c2ccccc2)n1	-0.2%	0.8%	0.1	0.0%	-110.3%*	-0.8%
CN(C)c1ccnc(Nc2ccc(O)cc2)c1C#N	0.1%	0.4%	0.4	-0.1%	i	2.0%
O=S(=O)(c1cccc(-c2nnc(-c3ccc(Br)cc3)o2)c1)N1CCCCCC1	-0.2%	-3.3%	-57.8*	-1.4%	.	-7.0%
Cn1c(=O)c(C(=O)CN2CC(=O)Nc3ccccc32)c(N)n(Cc2ccccc2)c1=O	2.4%	-3.4%	0.4	-0.2%	i	7.2%
C=C(C)C1CCC(C)=C1CC(C)(C)/C=N\n1cnnc1 (stereo not given)	-5.3%	2.5%	-9.3	-1.0%	i	-5.2%
CN1/C(=C\C(=O)c2cccs2)Sc2ccccc21	-15.9%	-0.3%	0.5	0.2%	-104.3%*	?
NC(=O)CSc1nnc(-c2cccc(S(=O)(=O)N3CCCCC3)c2)o1	-0.3%	-1.9%	-56.7*	-1.6%	i	5.9%
COc1cc(COC(=O)c2cnc(C)cn2)c(OC)cc1Br	0.1%	-0.8%	-51.6*	.	i	-0.8%
Cc1cc(=O)[nH]c(=S)n1-c1ccccc1	6.2%	4.3%	-34.1*	-0.9%	i	-3.1%
Cc1cc(C)n2c(SCC(=O)NC3CCCCC3C)nnc2n1 (stereo not given)	-9.0%	-1.0%	-0.5	-2.2%	i	-7.2%
CC1(C)Cc2c(sc3c2c(=N)n(Cc2ccco2)c(=O)n3CC(=O)Nc2cccc(Cl)c2)CO1	7.4%	-8.2%	1.3	-5.0%	-122.3%*	19.4%
COc1ccc(Nc2nc(-c3cccs3)cs2)c(OC)c1	2.4%	-12.6%	-0.9	-8.7%	.	17.2%
Cc1ccc2c(c1)COc1c3ccc(C(=O)NC(C)C)cc3nn1-2	7.08µM*	-0.8%	-0.7	3.2%	i	?
SMILES	uPA generation	MmCpn inh	CCT modulator	Epigenetic reg	pAkt inh	MBNL1-CUG inh
CC(C)OC(=O)c1c2c(n3ccccc13)C(=O)c1ccccc1C2=O	-4.1%	-1.6%	-0.5	10µM*	i	6.3%
Cc1cccc(NS(=O)(=O)c2cc(C(=O)O)ccc2Cl)c1	.	.	.	-0.2%	.	.
OC/C(Br)=C(\Br)CO	11.0%	-2.1%	-0.6	.	i	.
CCOC(=O)c1c(NC(=O)c2cccs2)sc2c1CCCC2	1.3%	0.4%	0.7	-1.0%	i	-5.5%
CC(C)Sc1nc(NCc2ccco2)c2c3c(sc2n1)COC(C)(C)C3	-3.3%	?	-6.9	-7.4%	-118.2%*	15.2%
CC1(C)CC(NC(=O)COc2ccc3ccccc3c2)CC(C)(C)N1	-0.2%	-0.1%	4.0	0.4%	-115.1%*	-14.4%
Cc1cc(C)c(SSc2nnnn2-c2ccccc2)c(C)c1	.	.	-38.0*	.	i	.
Cc1ccc(-c2noc(CCC(=O)N(C)c3ccccc3F)n2)cc1	.	.	.	0.3%	.	.
COc1ccccc1Oc1c(C)oc2c(CN3CCN(CCO)CC3)c(O)ccc2c1=O	1.5%	-5.3%	1.1	-0.1%	i	5.6%
CN(C)S(=O)(=O)c1ccc(C(=O)NNC(=O)C23CC4CC(CC(C4)C2)C3)cc1	-0.2%	0.3%	-4.0	.	i	.
Cc1cccc(CCN2C(N(C)C)=NC[C@@H]2Cc2ccccc2)c1	10µM*	-0.2%	-0.6	.	i	.
Cc1ccc(Cn2ccsc2=NC(=O)CCl)cc1	2µM*	-1.3%	-7.8	0.0%	i	9.6%
S=c1ccss1	.	.	.	1.2%	.	.
CC1c2ccccc2-c2ccccc2N1C (stereo not given)	-2.4%	.	1.1	.	i	.
COC(=O)[C@H](C)NC(=O)NCc1ccc(F)cc1	-13.8%	2.6%	0.6	0.0%	-81.8%*	1.9%
COc1ccccc1-n1c(-c2ccccc2)c[nH]c1=S	21.2%	-0.5%	-29.5	-0.4%	i	-3.3%
CCCCN1C(=O)/C(=C/C=C2\SCCN2C)SC1=S	-1.3%	-2.2%	0.3	17.8µM*	i	.
CCOC(=O)C(/C=N/c1cc(C)nn1-c1ccccc1)=C(\C)O	-1.4%	1.6%	-0.8	-1.9%	-110.1%*	-5.3%
CC(C)(C)c1ccc(CSc2nc(N)cc(=O)[nH]2)cc1	-2.8%	-1.3%	-54.6*	.	i	-13.9%
CC(C)(C)c1ccc(OCC(=O)Nc2ccc(C(=O)Nc3ccccc3C(=O)O)cc2)cc1	-4.2%	0.9%	-2.6	.	i	-9.7%
Cc1ccc(C2=Nc3ccccc3N=C(c3ccc([N+](=O)[O-])cc3)C2)c(O)c1	2.7%	-2.4%	-2.5	0.0%	i	12.5%
CSc1nsc(/C=C/Nc2ccc(Cl)cc2)c1C#N	-14.6%	-16.1%	0.8	?	i	i
Cc1ccc2c(c1)CCCN2C(=O)c1cc(C)c(C)s1	1.9%	-7.8%	-32.6*	.	i	.
CCn1c(SCC(=O)N2CCC(C)CC2)nc2c1c(=O)n(C)c(=O)n2C	-8.2%	-0.3%	2.8	.	i	-3.5%
CCOc1cccc(NC(=O)/C(C#N)=C/c2cccnc2)c1	-7.5%	-0.2%	-3.0	-1.1%	i	-4.0%
